{"source": "paper PMC8384837", "about": "“Expanding the binding specificity for RNA recognition by a PUF domain”", "data": [{"target": "PUM1 PUF domain R3-AFG (Homo sapiens, UniProt Q14671 828-1176, C935A;R936F;Q939G)", "assay": "yeast three-hybrid, YBZ-1, SC-Leu-His + 0.5 mM 3-AT, 4 days", "conditions": "tags: N-Gal4 AD-HA kept; label: inside an RPR1-promoter hybrid RNA with tandem MS2 sites; ssRNA", "how_it_was_run": "(§1)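 The interaction score is the log change in how often each variant appears, from input to selection. Frequencies came from PCR-amplified, Illumina-sequenced repeat regions of Pumilio-1 PUF domain libraries grown in strain YBZ-1 (LexA–MS2 coat fusion, HIS3 reporter) alongside matching RNA elements. Input plates were SC-Leu and selection plates were SC-Leu-His + 0.5 mM 3-AT, each for four days, and the log2 calculation used a pseudocount of 1 where a variant was absent.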", "values": [{"sequence": "GGCUAGAACUAGUGGAUCCCCCGGCGCCCGGCGGCUCGAGCCCGGGUAAGUGUAAUUAGUCUGCAUGCCGCCGGGCGCCAUGCCUGCAGGUCGACUCUAGAAAACAUG", "binding signal": "1.51 log2 enrichment (interaction score)"}, {"sequence": "GGCUAGAACUAGUGGAUCCCCCGGCGCCCGGCGGCUCGAGCCCGGGUAAGUGUAAAUAGUCUGCAUGCCGCCGGGCGCCAUGCCUGCAGGUCGACUCUAGAAAACAUG", "binding signal": "3.62 log2 enrichment (interaction score)"}, {"sequence": "GGCUAGAACUAGUGGAUCCCCCGGCGCCCGGCGGCUCGAGCCCGGGUAAGUGUAAGUAGUCUGCAUGCCGCCGGGCGCCAUGCCUGCAGGUCGACUCUAGAAAACAUG", "binding signal": "0.76 log2 enrichment (interaction score)"}]}, {"target": "PUM1 PUF domain R4-ARA (Homo sapiens, UniProt Q14671 828-1176, N971A;H972R;Q975A)", "assay": "yeast three-hybrid, YBZ-1, SC-Leu-His + 0.5 mM 3-AT, 4 days", "conditions": "tags: N-Gal4 AD-HA kept; label: inside an RPR1-promoter hybrid RNA with tandem MS2 sites; ssRNA", "how_it_was_run": "as §1", "values": [{"sequence": "GGCUAGAACUAGUGGAUCCCCCGGCGCCCGGCGGCUCGAGCCCGGGUAAGUGUAUAUAGUCUGCAUGCCGCCGGGCGCCAUGCCUGCAGGUCGACUCUAGAAAACAUG", "binding signal": "1.69 log2 enrichment (interaction score)"}, {"sequence": "GGCUAGAACUAGUGGAUCCCCCGGCGCCCGGCGGCUCGAGCCCGGGUAAGUGUAAAUAGUCUGCAUGCCGCCGGGCGCCAUGCCUGCAGGUCGACUCUAGAAAACAUG", "binding signal": "3.7 log2 enrichment (interaction score)"}, {"sequence": "GGCUAGAACUAGUGGAUCCCCCGGCGCCCGGCGGCUCGAGCCCGGGUAAGUGUACAUAGUCUGCAUGCCGCCGGGCGCCAUGCCUGCAGGUCGACUCUAGAAAACAUG", "binding signal": "2.79 log2 enrichment (interaction score)"}]}, {"target": "PUM1 PUF domain R1-RWQ (Homo sapiens, UniProt Q14671 828-1176, S863R;R864W)", "assay": "yeast three-hybrid, YBZ-1, SC-Leu-His + 0.5 mM 3-AT, 4 days", "conditions": "tags: N-Gal4 AD-HA kept; label: inside an RPR1-promoter hybrid RNA with tandem MS2 sites; ssRNA", "how_it_was_run": "as §1", "values": [{"sequence": "GGCUAGAACUAGUGGAUCCCCCGGCGCCCGGCGGCUCGAGCCCGGGUAAGUGUAAAUCGUCUGCAUGCCGCCGGGCGCCAUGCCUGCAGGUCGACUCUAGAAAACAUG", "binding signal": "6.93 log2 enrichment (interaction score)"}, {"sequence": "GGCUAGAACUAGUGGAUCCCCCGGCGCCCGGCGGCUCGAGCCCGGGUAAGUGUAAAUUGUCUGCAUGCCGCCGGGCGCCAUGCCUGCAGGUCGACUCUAGAAAACAUG", "binding signal": "7.23 log2 enrichment (interaction score)"}, {"sequence": "GGCUAGAACUAGUGGAUCCCCCGGCGCCCGGCGGCUCGAGCCCGGGUAAGUGUAAAUGGUCUGCAUGCCGCCGGGCGCCAUGCCUGCAGGUCGACUCUAGAAAACAUG", "binding signal": "2.2 log2 enrichment (interaction score)"}]}]}
